Inconclusive results are not listed. Activity calls are given as the source filed them. The calls were made as follows, unless noted: active = hit-call score of the fitted dose curve at least 0.9, where 1 is the maximum; inconclusive = response in the unintended direction; inactive = score below 0.9.
Key:
[1] = ATG_PBREM_CIS: Attagene CIS-FACTORIAL HepG2 Assay for human Phenobarbital-responsive Enhancer Module (PBREM) (AID 2282955; active = hit-call score of the fitted dose curve at least 0.9, where 1 is the maximum; inactive = score below 0.9); details: HepG2 PBREM cis-reporter, Attagene multiplexed transcription; actives raise or lower the signal
Summary of the method: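 Reporter mRNA read by RT-PCR, 6-FAM primer extension, HpaI digestion and capillary electrophoresis. Transfected HepG2 cells, 24 h compound exposure. Gain or loss of signal fitted bidirectionally relative to DMSO baseline.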

[2] = ATG_VDRE_CIS: Attagene CIS-FACTORIAL HepG2 Assay for human Vitamin D Receptor Element (VDRE) (AID 2282968; active = hit-call score of the fitted dose curve at least 0.9, where 1 is the maximum; inactive = score below 0.9); details: HepG2 VDRE cis-reporter transcription, actives raise or lower the signal
Summary of the method: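 Steps: transfect HepG2 with multiple reporter transcription units; dose chemicals 24 h; isolate RNA; RT-PCR; label with 6-FAM primer extension; HpaI digest; capillary electrophoresis. Curves fitted both directions against DMSO.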

[3] = ATG_M_19_TRANS: Attagene TRANS-FACTORIAL HepG2 Assay for M19 Transcription Factor (Internal Marker) (AID 2282974); details: HepG2 Attagene TRANS-FACTORIAL M19 internal marker reporter
Summary of the method: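 24 h chemical exposure of transiently transfected HepG2 (MRTU library). RNA → oligo(dT) RT → PCR → 6-FAM labelling → HpaI cut → CE fluorescence. Positive-direction fit vs DMSO baseline; background internal-marker readout.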

[4] = target: Glucocorticoid receptor (Homo sapiens) (UniProt P04150); test: ATG_GR_TRANS: Attagene TRANS-FACTORIAL HepG2 Assay for human Glucocorticoid Receptor (GR) (AID 2282978); details: HepG2 Attagene TRANS GR reporter, mRNA transcription;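 also: activators score as hits since higher reporter transcript over DMSO is fitted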
Chain of Glucocorticoid receptor (Homo sapiens) (P04150 whole entry, looked up, the tested form may be a part): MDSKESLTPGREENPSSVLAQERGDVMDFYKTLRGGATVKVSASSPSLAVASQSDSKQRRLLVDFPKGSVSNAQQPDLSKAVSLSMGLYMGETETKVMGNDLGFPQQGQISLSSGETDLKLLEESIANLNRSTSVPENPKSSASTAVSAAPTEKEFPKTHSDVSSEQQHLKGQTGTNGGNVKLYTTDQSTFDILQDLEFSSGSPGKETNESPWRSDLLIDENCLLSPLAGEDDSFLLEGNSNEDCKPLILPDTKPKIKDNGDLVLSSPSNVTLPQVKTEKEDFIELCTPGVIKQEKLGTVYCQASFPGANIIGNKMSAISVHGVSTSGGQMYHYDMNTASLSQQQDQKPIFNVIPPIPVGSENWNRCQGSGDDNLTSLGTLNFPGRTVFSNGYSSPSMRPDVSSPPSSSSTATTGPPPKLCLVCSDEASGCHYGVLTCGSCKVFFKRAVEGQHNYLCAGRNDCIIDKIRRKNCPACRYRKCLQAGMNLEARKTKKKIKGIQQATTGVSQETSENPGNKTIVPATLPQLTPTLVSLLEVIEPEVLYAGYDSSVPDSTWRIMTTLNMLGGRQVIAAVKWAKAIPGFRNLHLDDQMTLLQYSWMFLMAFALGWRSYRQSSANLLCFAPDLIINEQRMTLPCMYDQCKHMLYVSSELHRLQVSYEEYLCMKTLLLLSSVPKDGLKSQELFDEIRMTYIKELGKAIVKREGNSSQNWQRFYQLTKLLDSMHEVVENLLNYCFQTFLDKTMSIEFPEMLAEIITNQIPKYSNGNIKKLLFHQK
Summary of the method: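 Transient MRTU transfection of HepG2 (GAL4-UAS reporters, exogenous NR-GAL4 chimeras), 24 h dosing. Readout: reporter transcript via RT-PCR + capillary electrophoresis fluorescence. Positive direction vs DMSO baseline.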

[5] = target: Oxysterols receptor LXR-alpha (Homo sapiens) (UniProt Q13133); test: ATG_LXRa_TRANS: Attagene TRANS-FACTORIAL HepG2 Assay for human Liver X Receptor alpha (LXRa) (AID 2282980); details: HepG2 Attagene TRANS reporter, LXRa transactivation
Chain of Oxysterols receptor LXR-alpha (Homo sapiens) (Q13133 whole entry, looked up, the tested form may be a part): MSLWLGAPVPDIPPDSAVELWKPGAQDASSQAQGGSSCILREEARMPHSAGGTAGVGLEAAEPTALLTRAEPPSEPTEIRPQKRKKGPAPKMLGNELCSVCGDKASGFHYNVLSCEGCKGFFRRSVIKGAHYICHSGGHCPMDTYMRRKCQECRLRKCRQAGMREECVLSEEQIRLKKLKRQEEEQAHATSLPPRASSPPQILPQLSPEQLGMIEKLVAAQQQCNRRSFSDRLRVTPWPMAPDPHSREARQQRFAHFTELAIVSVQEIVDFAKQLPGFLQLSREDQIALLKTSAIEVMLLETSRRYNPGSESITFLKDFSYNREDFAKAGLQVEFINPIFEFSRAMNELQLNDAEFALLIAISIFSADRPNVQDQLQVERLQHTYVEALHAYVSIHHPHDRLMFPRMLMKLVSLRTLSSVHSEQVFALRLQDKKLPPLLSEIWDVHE
Summary of the method: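 HepG2 cells transiently transfected with GAL4-UAS reporter units for chimeric NR-Gal4 proteins, exposed to chemicals for 24 h. Reporter mRNA quantified by RT-PCR and capillary electrophoresis; gain of signal fitted relative to DMSO.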

[6] = ATG_M_06_TRANS: Attagene TRANS-FACTORIAL HepG2 Assay for M06 Transcription Factor (Internal Marker) (AID 2282983); details: HepG2 Attagene TRANS M06 internal marker reporter
Summary of the method: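 mRNA levels of a reporter transcript, quantified as FAM fluorescence on capillary electrophoresis, served as readout. HepG2 cells expressing exogenous GAL4-chimera reporter constructs were exposed for 24 h. Gain of signal over DMSO was evaluated.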

[7] = target: human Peroxisome Proliferator-activated Receptor alpha (PPARa), PPARA (gene 5465) (UniProt Q07869); test: ATG_PPARa_TRANS: Attagene TRANS-FACTORIAL HepG2 Assay for human Peroxisome Proliferator-activated Receptor alpha (PPARa) (AID 2283001);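 as to AC50: potency for gain of reporter signal over DMSO so agonist or activator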
Chain of human Peroxisome Proliferator-activated Receptor alpha (PPARa), PPARA (gene 5465) (Q07869 whole entry, looked up): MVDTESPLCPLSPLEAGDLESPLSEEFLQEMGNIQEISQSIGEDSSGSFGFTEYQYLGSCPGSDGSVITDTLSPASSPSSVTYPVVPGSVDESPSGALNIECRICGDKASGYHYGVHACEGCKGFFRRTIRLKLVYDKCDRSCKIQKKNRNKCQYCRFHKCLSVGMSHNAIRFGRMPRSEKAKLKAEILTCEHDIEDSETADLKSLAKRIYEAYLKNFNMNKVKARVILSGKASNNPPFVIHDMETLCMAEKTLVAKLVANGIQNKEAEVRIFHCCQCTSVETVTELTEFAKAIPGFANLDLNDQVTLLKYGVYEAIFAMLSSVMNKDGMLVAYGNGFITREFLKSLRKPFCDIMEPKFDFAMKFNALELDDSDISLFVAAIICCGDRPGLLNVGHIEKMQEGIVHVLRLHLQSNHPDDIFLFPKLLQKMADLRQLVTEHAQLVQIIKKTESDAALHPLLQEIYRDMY
Summary of the method: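 Cells (HepG2) are transfected with multiple reporter transcription units, exposed to chemical for 24 h, then total RNA is reverse-transcribed and amplified. Labelled products are quantified by capillary electrophoresis; induction is referenced to DMSO.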

[8] = target: human Peroxisome Proliferator-activated Receptor delta (PPARd), PPARD (gene 5467) (UniProt Q03181); test: ATG_PPARd_TRANS: Attagene TRANS-FACTORIAL HepG2 Assay for human Peroxisome Proliferator-activated Receptor delta (PPARd) (AID 2283002)
Chain of human Peroxisome Proliferator-activated Receptor delta (PPARd), PPARD (gene 5467) (Q03181 whole entry, looked up, the tested form may be a part): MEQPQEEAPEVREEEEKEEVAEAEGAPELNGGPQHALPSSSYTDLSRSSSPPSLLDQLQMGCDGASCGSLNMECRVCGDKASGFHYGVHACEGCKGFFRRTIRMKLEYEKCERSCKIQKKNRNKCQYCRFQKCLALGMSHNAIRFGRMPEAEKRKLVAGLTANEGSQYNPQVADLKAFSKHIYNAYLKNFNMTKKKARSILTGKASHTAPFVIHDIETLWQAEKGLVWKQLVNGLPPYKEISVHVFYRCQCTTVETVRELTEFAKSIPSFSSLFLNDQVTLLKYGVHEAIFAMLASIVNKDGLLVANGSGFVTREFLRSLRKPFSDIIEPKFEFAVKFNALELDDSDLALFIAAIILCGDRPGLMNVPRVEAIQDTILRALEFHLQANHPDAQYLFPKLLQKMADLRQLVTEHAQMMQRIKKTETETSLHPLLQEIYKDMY
Summary of the method: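 Measured quantity: GAL4-UAS reporter transcript induction in HepG2 after 24 h chemical dosing, with NR-Gal4 chimeras supplied by transient transfection. Detection by RT-PCR and capillary electrophoresis; upward fit against DMSO.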

[9] = target: human Vitamin D Receptor (VDR), VDR (gene 7421) (UniProt P11473); test: ATG_VDR_TRANS: Attagene TRANS-FACTORIAL HepG2 Assay for human Vitamin D Receptor (VDR) (AID 2283022)
Chain of human Vitamin D Receptor (VDR), VDR (gene 7421) (P11473 whole entry, looked up, the tested form may be a part): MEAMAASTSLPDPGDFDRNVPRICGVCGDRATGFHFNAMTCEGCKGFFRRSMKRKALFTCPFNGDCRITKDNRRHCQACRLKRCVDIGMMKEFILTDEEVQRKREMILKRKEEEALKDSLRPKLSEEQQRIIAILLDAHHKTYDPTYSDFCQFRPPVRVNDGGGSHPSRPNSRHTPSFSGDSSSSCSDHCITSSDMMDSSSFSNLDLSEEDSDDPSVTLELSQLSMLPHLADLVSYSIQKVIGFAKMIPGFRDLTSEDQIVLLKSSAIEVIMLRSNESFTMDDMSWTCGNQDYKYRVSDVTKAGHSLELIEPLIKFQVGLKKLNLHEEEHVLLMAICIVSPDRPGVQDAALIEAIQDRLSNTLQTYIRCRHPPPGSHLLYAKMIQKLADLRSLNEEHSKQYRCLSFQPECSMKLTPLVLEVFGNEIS
Summary of the method: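 HepG2 cells were transiently transfected with GAL4-UAS reporter units and a chimeric VDR-Gal4 construct, then dosed for 24 hours. Reporter mRNA was quantified by RT-PCR, fluorescent labeling, HpaI digestion and capillary electrophoresis; gain of signal analysed vs DMSO.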

[10] = TOX21_p53_BLA_p3_viability: Viability Assessment in the Tox21 HCT-116 p53 Agonism Beta-lactamase Assay, Phase 3 (AID 2283593);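 also: cells exposed to compound for 16 h before reading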
Summary of the method: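 HCT-116 cells (4000/well) rested 5 h at 37C, then got DMSO compounds by pin tool (217-fold dilution) for 16 h at 37C, 5% CO2. After the bla read, CellTiter-Glo was added and luminescence read at 30 min, room temperature.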

[11] = ATG_GRE_CIS: Attagene CIS-FACTORIAL HepG2 Assay for human Glucocorticoid Response Elements (GRE) (AID 2282947; active = hit-call score of the fitted dose curve at least 0.9, where 1 is the maximum; inactive = score below 0.9); details: HepG2 GRE cis-reporter, Attagene multiplex mRNA; actives raise or lower the signal
Summary of the method: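 Cells (HepG2) bearing transfected cis-promoter reporter transcription units were treated with chemical for 24 hours. Reporter mRNA was measured via RT-PCR with capillary electrophoresis, and activity was fitted in both directions relative to DMSO.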

[12] = target: Nuclear receptor subfamily 1 group I member 3 (Homo sapiens) (UniProt Q14994); test: ATG_CAR_TRANS: Attagene TRANS-FACTORIAL HepG2 Assay for human Constitutive Androstane Receptor (CAR) (AID 2282969); details: HepG2 Attagene TRANS-FACTORIAL CAR reporter;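 also: activators raise reporter mRNA above DMSO so AC50 marks induction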
Chain of Nuclear receptor subfamily 1 group I member 3 (Homo sapiens) (Q14994 whole entry, looked up, the tested form may be a part): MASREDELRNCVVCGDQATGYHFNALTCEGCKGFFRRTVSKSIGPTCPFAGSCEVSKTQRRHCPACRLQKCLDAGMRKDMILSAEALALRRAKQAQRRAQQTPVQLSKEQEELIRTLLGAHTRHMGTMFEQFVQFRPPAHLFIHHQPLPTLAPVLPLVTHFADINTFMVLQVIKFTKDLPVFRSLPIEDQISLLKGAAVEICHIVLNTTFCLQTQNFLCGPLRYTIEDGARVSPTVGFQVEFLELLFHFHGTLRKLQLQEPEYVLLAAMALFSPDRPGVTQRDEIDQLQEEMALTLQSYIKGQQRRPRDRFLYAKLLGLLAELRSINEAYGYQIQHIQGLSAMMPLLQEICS
Summary of the method: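 Steps: transient transfection of HepG2 with multiple GAL4-UAS reporter units; 24 h compound incubation; RNA isolation, RT-PCR, 6-FAM primer extension, HpaI digest; capillary electrophoresis. Gain-of-signal relative to DMSO negative control.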

[13] = target: Oxysterols receptor LXR-beta (Homo sapiens) (UniProt P55055); test: ATG_LXRb_TRANS: Attagene TRANS-FACTORIAL HepG2 Assay for human Liver X Receptor beta (LXRb) (AID 2282981); details: HepG2 Attagene TRANS GAL4-LXRb reporter, mRNA
Chain of Oxysterols receptor LXR-beta (Homo sapiens) (P55055 whole entry, looked up, the tested form may be a part): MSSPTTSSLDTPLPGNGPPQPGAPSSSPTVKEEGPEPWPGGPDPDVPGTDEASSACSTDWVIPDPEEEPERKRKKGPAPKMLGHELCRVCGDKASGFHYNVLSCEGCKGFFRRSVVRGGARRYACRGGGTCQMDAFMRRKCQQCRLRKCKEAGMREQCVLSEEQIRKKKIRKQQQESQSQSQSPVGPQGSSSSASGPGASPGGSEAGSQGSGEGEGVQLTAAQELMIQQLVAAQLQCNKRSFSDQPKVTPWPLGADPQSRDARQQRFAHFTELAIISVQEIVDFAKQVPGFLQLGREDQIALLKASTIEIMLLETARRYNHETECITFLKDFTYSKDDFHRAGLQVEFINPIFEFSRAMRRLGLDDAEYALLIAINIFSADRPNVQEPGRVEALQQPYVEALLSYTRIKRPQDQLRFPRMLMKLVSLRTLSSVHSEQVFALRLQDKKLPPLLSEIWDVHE
Summary of the method: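 Measures induction of a Gal4-driven reporter transcript in HepG2 cells expressing an exogenous LXRb-Gal4 fusion. Cells are exposed to compound for 24 h before RNA isolation and RT-PCR with capillary electrophoresis detection.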

[14] = ACEA_ER_AUC_viability: ACEA Biosciences xCELLigence Real-Time Cell Analysis on Estrogen Receptor Agonism for Viability (AID 2283782);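 also: hit means loss of impedance signal meaning reduced cell growth or viability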
Summary of the method: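 Continuous-exposure impedance cell analysis uses T-47D cells in charcoal-stripped serum, eight 1:4 dilutions topping at 100 uM final, biological duplicate. Area under the growth curve at 80 h is fitted against DMSO baseline.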

[15] = CCTE_Harrill_HTTr_Viability_MCF7: CCTE's 6-hour Cell Viability Assessment for the High-Throughput Transcriptomics (HTTr) Platform, in MCF-7 cells cultured in DMEM + 10% fetal bovine serum, Harrill Lab (AID 2284010; active = hit-call score of the fitted dose curve at least 0.9, where 1 is the maximum; inactive = score below 0.9)
Summary of the method: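 Propidium iodide exclusion, imaged by high-content analysis, gauged viability after a six-hour exposure across eight concentrations. Cells were MCF-7 grown in DMEM with 10% fetal bovine serum; fits run in both directions against DMSO.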

[16] = CCTE_Harrill_HTTr_Apoptosis_MCF7: CCTE's 6-hour Apoptosis Assessment for the High-Throughput Transcriptomics (HTTr) Platform, in MCF-7 cells cultured in DMEM + 10% fetal bovine serum, Harrill Lab (AID 2284011; active = hit-call score of the fitted dose curve at least 0.9, where 1 is the maximum; inactive = score below 0.9)
Summary of the method: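 MCF-7 cells in DMEM + 10% FBS exposed 6 h to chemicals over an eight-point dilution series. Caspase-3/7 activation imaged by high-content CellEvent Green staining; fitted bidirectionally versus DMSO.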

[17] = target: Retinoic acid receptor alpha (Homo sapiens) (UniProt P10276); test: ATG_DR5_RAR_CIS: Attagene CIS-FACTORIAL HepG2 Assay for human Retinoic Acid Receptor Alpha (RARE), DR5 submotif (AID 2282934; active = hit-call score of the fitted dose curve at least 0.9, where 1 is the maximum; inactive = score below 0.9;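 as to AC50: reporter responds to endogenous RAR alpha beta and gamma in HepG2 not RARA alone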); details: HepG2 Attagene cis-factorial RARE DR5 reporter, mRNA; actives raise or lower the signal
Chain of Retinoic acid receptor alpha (Homo sapiens) (P10276 whole entry, looked up): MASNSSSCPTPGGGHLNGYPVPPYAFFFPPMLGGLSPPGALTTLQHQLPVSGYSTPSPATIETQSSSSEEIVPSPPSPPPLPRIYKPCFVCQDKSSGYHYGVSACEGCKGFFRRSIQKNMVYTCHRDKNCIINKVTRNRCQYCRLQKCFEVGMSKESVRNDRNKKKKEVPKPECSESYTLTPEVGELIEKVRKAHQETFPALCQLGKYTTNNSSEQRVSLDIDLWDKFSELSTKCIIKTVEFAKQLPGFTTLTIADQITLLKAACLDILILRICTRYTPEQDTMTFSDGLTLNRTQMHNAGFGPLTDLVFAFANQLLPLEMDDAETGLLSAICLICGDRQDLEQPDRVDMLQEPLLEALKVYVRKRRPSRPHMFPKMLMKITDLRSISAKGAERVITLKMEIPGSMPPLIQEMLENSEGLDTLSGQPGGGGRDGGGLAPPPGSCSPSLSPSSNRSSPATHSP
Summary of the method: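 Transfected HepG2 reporter cells are exposed to chemicals for 24 h. Then RNA is extracted and the DR5 element reporter transcript is measured by RT-PCR and capillary electrophoresis, with bidirectional curve fitting relative to DMSO.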

[18] = ATG_PPRE_CIS: Attagene CIS-FACTORIAL HepG2 Assay for human Peroxisome Proliferator-activated Response Element (PPRE) (AID 2282958; active = hit-call score of the fitted dose curve at least 0.9, where 1 is the maximum; inactive = score below 0.9); details: HepG2 PPRE cis-element reporter, Attagene transcription factor profiling; actives raise or lower the signal
Summary of the method: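 Read-out: fluorescent reporter mRNA fragments resolved by capillary electrophoresis after RT-PCR. HepG2 cells carried transiently transfected PPRE-driven cis reporter constructs and were dosed for 24 h; gain or loss of signal fitted relative to DMSO.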

[19] = target: human RAR-related Orphan Receptor beta (RORb), RORB (gene 6096) (UniProt Q92753); test: ATG_RORb_TRANS: Attagene TRANS-FACTORIAL HepG2 Assay for human RAR-related Orphan Receptor beta (RORb) (AID 2283010)
Chain of human RAR-related Orphan Receptor beta (RORb), RORB (gene 6096) (Q92753 whole entry, looked up, the tested form may be a part): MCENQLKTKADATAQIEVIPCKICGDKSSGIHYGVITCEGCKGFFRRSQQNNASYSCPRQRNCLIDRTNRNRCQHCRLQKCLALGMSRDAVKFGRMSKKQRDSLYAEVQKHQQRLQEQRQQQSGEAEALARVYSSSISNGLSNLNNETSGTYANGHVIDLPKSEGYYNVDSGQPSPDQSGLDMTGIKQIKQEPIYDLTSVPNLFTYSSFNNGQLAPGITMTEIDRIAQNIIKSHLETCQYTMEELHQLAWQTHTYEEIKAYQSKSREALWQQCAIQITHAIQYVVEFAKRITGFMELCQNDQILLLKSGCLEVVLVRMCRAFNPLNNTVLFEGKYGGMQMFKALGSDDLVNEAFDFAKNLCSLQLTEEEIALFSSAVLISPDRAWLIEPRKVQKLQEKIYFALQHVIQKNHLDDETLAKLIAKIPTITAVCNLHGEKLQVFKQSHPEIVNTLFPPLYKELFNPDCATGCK
Summary of the method: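 Read-out is reporter mRNA induction, quantified by RT-PCR with fluorescent capillary electrophoresis, 24 h post-dose in transiently transfected HepG2 expressing exogenous NR-Gal4 chimera. Activity fitted upward versus DMSO.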

[20] = target: Estrogen-related receptor gamma (Homo sapiens) (UniProt P62508); test: ATG_ERRg_TRANS: Attagene TRANS-FACTORIAL HepG2 Assay for human Estrogen-Related Receptor gamma (ERRg) (AID 2282977); details: HepG2 Attagene TRANS reporter, ERRg transactivation;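 also: hits increase reporter signal over DMSO so potencies reflect activators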
Chain of Estrogen-related receptor gamma (Homo sapiens) (P62508 whole entry, looked up, the tested form may be a part): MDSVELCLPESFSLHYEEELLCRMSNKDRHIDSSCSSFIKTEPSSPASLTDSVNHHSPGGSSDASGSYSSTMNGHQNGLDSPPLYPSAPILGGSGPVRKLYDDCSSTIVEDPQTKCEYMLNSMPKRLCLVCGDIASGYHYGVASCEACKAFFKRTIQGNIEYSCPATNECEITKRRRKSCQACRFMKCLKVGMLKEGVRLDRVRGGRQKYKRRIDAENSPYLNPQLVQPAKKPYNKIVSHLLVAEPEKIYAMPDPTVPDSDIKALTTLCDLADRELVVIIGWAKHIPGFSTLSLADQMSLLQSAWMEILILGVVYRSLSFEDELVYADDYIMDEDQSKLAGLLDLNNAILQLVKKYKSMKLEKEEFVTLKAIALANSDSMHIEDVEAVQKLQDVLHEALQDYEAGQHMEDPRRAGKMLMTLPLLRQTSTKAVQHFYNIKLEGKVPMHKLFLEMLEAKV
Summary of the method: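 Exogenous NR-Gal4 chimera activity measured as reporter transcript induction after 24 h in transiently transfected HepG2 cells. RNA reverse-transcribed, PCR-amplified, 6-FAM-labelled and resolved by capillary electrophoresis; increase over DMSO baseline.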

Measured: AC50

CCCCCCCCCC/C=C/C1CC(=O)OC1=O (centres undefined)
inactive: [1] | [2] | [3] | [4] | [5] | [6] | [7] | [8] | [9] | [10]

COc1cccc(OC)c1C(=O)O
inactive: [11] | [1] | [12] | [5] | [13] | [9] | [14]

Oc1cccc2ccccc12
inactive: [2] | [7] | [8] | [9] | [10] | [15] | [16]

O=C1NC(=O)C2CC=CCC12 (centres undefined)
inactive: [17] | [2] | [13] | [6] | [8] | [9] | [10]

NC(N)=Nc1nc(CSCCC(N)=NS(N)(=O)=O)cs1
inactive: [17] | [11] | [18] | [2] | [4] | [13] | [7] | [10] | [15] | [16]

COCCCN
inactive: [1] | [18] | [2] | [12] | [3] | [5] | [7] | [8] | [10] | [14]

CC(C)CC(=O)CC(C)CC(C)C (centres undefined)
inactive: [17] | [18] | [12] | [3] | [13] | [19] | [10] | [14]

O=C(O)/C=C\C(=O)O
inactive: [2] | [3] | [20] | [4] | [13] | [8] | [19] | [15] | [16]

O=[N+]([O-])c1ccccc1C(F)(F)F
inactive: [17] | [1] | [18] | [12] | [3] | [20] | [7] | [19] | [9] | [10]

CCCCCCCCCCCCCCCCCC[N+](C)(C)C
inactive: [12] | [5] | [13] | [8] | [9]
active: [17] 42.5 µM | [18] 6.2 µM | [20] 25 µM | [4] 11.8 µM | [7] 40.9 µM | [10] 46.2 µM

O=C(O)/C=C/C(=O)O
inactive: [1] | [2] | [4] | [5] | [6] | [7] | [8] | [19] | [9] | [14] | [15] | [16]

NC(=O)c1ccc([N+](=O)[O-])cc1Cl
inactive: [17] | [11] | [1] | [18] | [3] | [4] | [6] | [8] | [19]

CC/C=C\CCO
inactive: [3] | [20] | [4] | [13] | [6] | [7] | [19] | [15] | [16]
